Reference: PubChem BioAssay (NCI)
About 79,000 compounds went through this panel and 15% of them were active in at least one assay; those are over-represented in the sample as a whole. Rule as the data show it: active = growth inhibition above about 70%; inactive = the rest. Where a SMILES comes first, the peptide text is derived from it. [ ]: non-standard residue; d: D form. The star is where a group is joined. Cbz = O=C(OCc1ccccc1)*; Nva = CCC[CH](N)C(=O)O

Key:
[1] = NCI Yeast Anticancer Drug Screen. Data for the rad50 strain (AID 155);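 also: 0% = growth of vehicle-only cultures of the same strain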; details: S. cerevisiae rad50 strain growth inhibition; at 50.0 µM; active compounds read high
In short: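 Inhibition values express reduced yeast growth in compound-treated cultures relative to vehicle-treated controls.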

[2] = NCI Yeast Anticancer Drug Screen. Data for the mec2-1 strain (AID 157); details: S. cerevisiae mec2-1 strain, at 50.0 µM, active compounds read high
In short: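 Cells of the genetically defined mec2-1 yeast strain are incubated with test compound. Inhibition of growth is calculated against vehicle-treated controls.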

[3] = NCI Yeast Anticancer Drug Screen. Data for the sgs1 mgt1 strain (AID 161);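 also: 0% = growth of cultures given vehicle only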; details: S. cerevisiae sgs1 mgt1 strain, at 50.0 µM, active compounds read high
In short: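 Genetically altered yeast, compound exposure, growth inhibition relative to vehicle.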

[4] = NCI Yeast Anticancer Drug Screen. Data for the cln2 rad14 strain (AID 165);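 also: 0% = growth equal to vehicle treated cultures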; details: S. cerevisiae cln2 rad14 strain, at 50.0 µM, active compounds read high
In short: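 The screen exposed genetically defined yeast (cln2 rad14) to test compounds and scored growth inhibition relative to vehicle-treated controls.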

[5] = NCI Yeast Anticancer Drug Screen. Data for the bub3 strain (AID 167); details: S. cerevisiae bub3 mutant strain, at 50.0 µM, active compounds read high
In short: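 Steps: expose the mutant yeast strain to compound; grow alongside vehicle-treated cultures; measure growth; express inhibition against the vehicle cultures.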

[6] = NCI Yeast Anticancer Drug Screen. Data for the mlh1 rad18 strain (AID 175); details: S. cerevisiae mlh1 rad18 strain growth inhibition; at 50.0 µM; active compounds read high
In short: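 Compound-treated yeast growth, normalised to vehicle controls. Strain bears defined DNA repair mutations.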

Measured: growth inhibition

COc1ccc(OC)c(NC(=O)Nc2cccc(C(C)=O)c2)c1
inactive: [1] -12.2% | [2] 33.9% | [3] 33% | [4] -55.4% | [5] 35.2% | [6] 22.6%

C=C(C)C(=O)NC(N)=NC#N
inactive: [1] -44% | [2] -9.25% | [3] -5.4% | [4] -13.8% | [5] -1.55% | [6] 6.15%

O=C1/C(=C/c2ccc(O)cc2)CCC/C1=C\c1ccc(O)cc1
inactive: [1] 3.9% | [2] 1.85% | [3] 5.2% | [4] 23.1% | [5] -7.05% | [6] 1.45%

CCC1C2C=CC(CC2)N1S(=O)(=O)c1ccc(C)cc1 (configuration not stated)
inactive: [1] -0.7% | [2] -9.1% | [3] 10.8% | [4] 30% | [5] 13.2% | [6] -6.05%

O=C1C2=C(OCCO2)C(=O)C2=C1OCO2
inactive: [1] 12.4% | [2] 18.4% | [3] 28% | [4] 7.55% | [5] 12.2% | [6] 4.4%

COc1cc2nc(Sc3c([N+](=O)[O-])ncn3C)[nH]c2cc1OC
inactive: [1] -41.6% | [2] -33.3% | [3] -30% | [4] -23% | [5] -43.5% | [6] -46%

O=C(O)c1c[nH]c(=O)[nH]c1=O.[Cu+2]
inactive: [1] -23.9% | [2] -13% | [3] -12.4% | [4] -44.5% | [5] -40.8% | [6] -21.2%

Cc1nc2ccc(Cl)cc2c(-n2ccnc2)c1CCn1ccnc1
inactive: [1] -11.6% | [2] -4.6% | [3] -3.55% | [4] -0.5% | [5] 9.25% | [6] -3.7%

COC(=O)c1ccc(C)[n+](C2OC(COC(=O)c3ccccc3)C(OC(=O)c3ccccc3)C2OC(=O)c2ccccc2)c1 (configuration not stated)
inactive: [1] 5.2% | [2] 3.45% | [3] 8% | [4] -25.6% | [5] -14.2% | [6] 29.1%

COc1ccccc1Cn1nc(OC)c2cc([N+](=O)[O-])ccc21
inactive: [1] 27.6% | [2] 30.6% | [3] -6.1% | [4] 2.05% | [5] -17.9% | [6] -64.7%

C[N+]1(CSC(=O)c2ccccc2)CCCCC1
inactive: [1] 1.95% | [2] 11.5% | [3] 12.3% | [4] 1.6% | [5] -9.75% | [6] 24.9%

CC(C)c1ccc(/C(O)=C/C(=O)C(=O)/C=C(/O)c2ccc(C(C)C)cc2)cc1
inactive: [1] 31.4% | [2] 2.25% | [3] 1.25% | [4] 9.6% | [5] 2.5% | [6] 10.7%

Cc1ncc([N+](=O)[O-])n1CCNCCCn1ccnc1[N+](=O)[O-]
inactive: [1] -9.9% | [2] -7.25% | [3] -17.4% | [4] -9.3% | [5] -9.7% | [6] -44%

N#CC1CC=CCN1CCc1ccccc1 (configuration not stated)
inactive: [1] -9.5% | [2] -5.75% | [3] -4.95% | [4] 42.5% | [5] 20.7% | [6] 7.5%

N=C(N)n1ncc2c1CCC/C2=N/N=C(N)N
inactive: [1] 17.5% | [2] 17.1% | [3] 13.5% | [4] 64.3% | [5] 29.9% | [6] 3.9%

CCC(C)NC(=O)c1cccc2c1-c1ccccc1C2=O (configuration not stated)
inactive: [1] -0.05% | [2] -5.15% | [3] 0.35% | [4] 1.4% | [5] 25.2% | [6] 14.4%

O=C1/C(=C/c2ccco2)CC/C1=C\c1ccco1
inactive: [1] 23.4% | [2] 15% | [3] 29% | [4] -18.1% | [5] 14.1% | [6] 44.5%

CCN(/N=C1\CC2C=CCN(C2)C(=O)Cc2c1[nH]c1ccccc21)S(=O)(=O)c1ccc(C)cc1 (configuration not stated)
inactive: [1] 30.9% | [2] 12.1% | [3] 39.2% | [4] 23.6% | [5] 20.5% | [6] 19.4%

CCOC(=O)CC(c1ccc2c(c1)OCO2)c1cc(OC)c(OC)c(OC)c1 (configuration not stated)
inactive: [1] -7.65% | [2] 24.9% | [3] -3% | [4] 0.45% | [5] 29.1% | [6] 3.2%

O=C1c2cc([N+](=O)[O-])ccc2-c2c(S)cccc21
inactive: [1] 2.25% | [2] 5.25% | [3] -10.2% | [4] -4.7% | [5] 25.8% | [6] -16.3%

CC(C)(CCN(CC(=O)O)CC(=O)O)[N+](=O)[O-]
inactive: [1] -16.1% | [2] -3.1% | [3] 3.65% | [4] -69.8% | [5] 6.05% | [6] -21.5%

CN(C)Cc1ccccc1O
inactive: [1] 4.15% | [2] 17.6% | [3] -3.6% | [4] -17.6% | [5] 5.65% | [6] -51.5%

CCSc1nc2ccc(CN3C(=O)c4ccccc4C3=O)cc2s1
inactive: [1] 1.3% | [2] -3.5% | [3] -4.6% | [4] 1.5% | [5] 15.8% | [6] -2.3%

CCOC(=O)C1C(C)=CC(=O)CC1C(C)C (configuration not stated)
inactive: [1] 4.1% | [2] -8.5% | [3] 5.7% | [4] -20.6% | [5] -15.8% | [6] 5.2%

CC(O)C(C)NC(C)C(C)O (configuration not stated)
inactive: [1] 0.4% | [2] -0.35% | [3] -30.8% | [4] 15.3% | [5] 12.1% | [6] -2.85%

CSc1c(C#N)c(N)nc2c(N=Nc3ccc(Cl)cc3)c(N)nn12
inactive: [1] 8.75% | [2] 3.65% | [3] -9.1% | [4] -4.65% | [5] -6.5% | [6] -58%

O=C(O)COc1ccc2ccccc2c1 (tested in a mixture with another compound)
inactive: [1] -36% | [2] -19.9% | [3] -26.3% | [4] -37.7% | [5] -0.1% | [6] -5.65%

COC(=O)C(Cc1c[nH]c2ccccc12)NC(=O)c1ccccc1NC(=O)OCc1ccccc1 (configuration not stated)
inactive: [1] 5.85% | [2] -13.1% | [3] 9.15% | [4] -14.1% | [5] 15.1% | [6] 7.65%

NC1CCC2(O)c3ccccc3C2C1 (configuration not stated)
inactive: [1] -0.95% | [2] 0.05% | [3] 22.2% | [4] 18.9% | [5] 5.7% | [6] 7.35%

Cc1cc(C)c(C(=O)c2cccc(Cl)c2)c(C)c1
inactive: [1] -13% | [2] 4.7% | [3] 5.55% | [4] -56.9% | [5] 34.4% | [6] 22%

CN(C)c1ccc(C=O)cc1[N+](=O)[O-]
inactive: [1] 2.75% | [2] 6.25% | [3] -10.8% | [4] -31.8% | [5] -6.9% | [6] -5.9%

CN(C)c1nc2nc[nH]c2c(=S)n1C
inactive: [1] 7.45% | [2] 6% | [3] 4.1% | [4] 24.6% | [5] -9.6% | [6] 0.15%

CCCC(NC(=O)OCc1ccccc1)C(=O)NC(Cc1ccc(O)cc1)C(=O)O (configuration not stated) (Cbz-[Nva]-Tyr-OH; configuration not given here)
inactive: [1] -3.5% | [2] -0.35% | [3] -4.2% | [4] 7% | [5] -16.4% | [6] 10%

c1ccc(C2=NN3CN(N2)c2ccccc2OCCCOc2ccccc23)cc1
inactive: [1] -25.2% | [2] 2.05% | [3] -5.55% | [4] 12.8% | [5] 18.3% | [6] 6.25%

Cc1oc2nc(N(C)C)nc(Cl)c2c1C
inactive: [1] 7.15% | [2] 5.8% | [3] 8.25% | [4] 12.5% | [5] 22.1% | [6] -15%

CCN(CC)C1CCC(C2c3cc4c(cc3OC(N3CCOCC3)C2C)OCO4)CC1 (configuration not stated)
inactive: [1] -11.1% | [2] -18.4% | [3] -22.8% | [4] -63% | [5] 7.95% | [6] -22.4%

O=[N+]([O-])CC1=CCCCC1
inactive: [1] 30.6% | [2] 12.2% | [3] 25.9% | [4] 4.05% | [5] -5.05% | [6] 16.6%

Clc1ccc(C(Cl)(Cl)C(Cl)(Cl)Cl)cc1
inactive: [1] 6.65% | [2] 40.4% | [3] -2.15% | [4] -61.2% | [5] 40% | [6] 44.1%

Clc1ccc(CSc2nnc(SCc3ccc(Cl)c(Cl)c3)c3[nH]cnc23)cc1Cl
inactive: [1] 36.5% | [2] 6.15% | [3] 47.4% | [4] 30.6% | [5] 22.9% | [6] 3.1%

CC[N+](C)(CC)CCOc1ccc(Cc2nc3c([nH]2)c(=O)n(C)c(=O)n3C)cc1
inactive: [1] 8.15% | [2] 5.9% | [3] 13.8% | [4] -4.4% | [5] -9.6% | [6] 19.6%

CCOC1(c2ccccc2)CCNCC1
inactive: [1] 21.9% | [2] -0.65% | [3] 29.4% | [4] 15.7% | [5] 16.3% | [6] 12.9%

COc1ccc(CC2CCCNC2C(=O)O)cc1 (configuration not stated)
inactive: [1] -1.65% | [2] -13.2% | [3] -3.55% | [4] -38.7% | [5] -16.6% | [6] 10.8%
